Shown are actives, neighbours in structure and some others; about 11% of the full set was active somewhere.
PNC inhibitor: blocks assembly of the perinucleolar compartment; PC3M PTB-GFP, PNC prevalence imaging, 16 h; hits give low values; activity change (PNC), negative = inhibition, % at 10 µM; 140,000 tested, 3.1% active; AID 2417;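 active means readout at or below -70, meaning at least 70% loss of cells showing the perinucleolar compartment, a nuclear body marking cancer cells; inconclusive means readout between -30 and a set limit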;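 further: plate controls were DMSO wells for no effect and camptothecin positive control wells for full effect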
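PC3M cells stably expressing PTB-GFP, 750–1000 cells/well, treated 16 h at 37 °C with compound (23 nl of library stock), in duplicate. After paraformaldehyde fixation and Hoechst stain, imaged at 20x; PNC prevalence scored by image analysis.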
ALDH1A1 inh-1: ALDH1A1 (human) enzyme inhibition. P00352. Purified ALDH1A1, NADH fluorescence, propionaldehyde substrate. Potency, µM (titrated, usually from 75.3 µM), for the others: at the top dose activity, negative = inhibition, actives largely listed as inhibitors. 220,000 tested, 7.3% active;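 further: potency means the concentration at half of the fitted maximal effect; plate controls were no enzyme wells and a reference inhibitor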
KDM4E inh: JMJD2E (human) inhibition; JMJD2E catalytic domain, FDH-coupled NADH fluorescence (FDH is formaldehyde dehydrogenase); B2RXH2; AID 2147; 230,000 tested, 1.6% active; Potency, µM (top dose mostly 57.1 µM), inactives show at the highest dose activity change, negative = inhibition, actives largely listed as inhibitors;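 further: potency means the concentration at half of the fitted maximal effect; 0% = wells with enzyme and -100% = buffer wells without enzyme; nearly all actives have a fitted effect of over 50% in size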
Target sequence (B2RXH2 1-337 limits assumed): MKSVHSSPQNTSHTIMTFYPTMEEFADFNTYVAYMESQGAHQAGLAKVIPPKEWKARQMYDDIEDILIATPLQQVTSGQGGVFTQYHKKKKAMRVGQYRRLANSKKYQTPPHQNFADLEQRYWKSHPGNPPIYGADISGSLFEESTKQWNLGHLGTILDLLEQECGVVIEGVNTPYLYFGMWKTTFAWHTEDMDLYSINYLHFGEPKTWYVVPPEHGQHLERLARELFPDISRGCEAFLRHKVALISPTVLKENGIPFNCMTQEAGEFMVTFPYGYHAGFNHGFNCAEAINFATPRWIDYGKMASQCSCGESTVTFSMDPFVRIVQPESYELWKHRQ
HPGD block: blocks human HPGD enzyme activity; P15428; purified HPGD, NADH fluorescence kinetic, PGE2 substrate; Potency, µM, without a hit: at the top dose activity change, negative = inhibition, most hits filed as inhibitors; 150,000 tested, 4.3% active; further: potency means the concentration at half of the fitted maximal effect; on the % scale 0 is the no-effect control and ±100 the full control effect
Target sequence (P15428 whole entry, looked up): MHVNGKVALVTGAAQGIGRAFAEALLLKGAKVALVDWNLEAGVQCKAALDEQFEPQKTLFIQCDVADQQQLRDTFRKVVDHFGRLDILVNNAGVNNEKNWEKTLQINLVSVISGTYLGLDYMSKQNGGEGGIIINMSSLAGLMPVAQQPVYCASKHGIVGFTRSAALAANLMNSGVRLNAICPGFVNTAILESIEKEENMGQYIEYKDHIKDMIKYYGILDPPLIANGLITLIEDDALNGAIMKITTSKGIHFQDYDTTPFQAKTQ
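NADH formation kinetics: reaction with 30 uM PGE2 and 1 mM NAD+ (final), 20 nM enzyme, Tris-HCl pH 8 with Tween 20, after 15 min compound preincubation at room temperature. Fluorescence change, last versus first of five reads.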
ALDH1A1 inh-2: Confirms inhibition of human ALDH1A1 with counterscreen. shares compounds with ALDH1A1 inh-1. Potency, µM (titrated, usually from 57.1 µM), for the others: at the top dose activity change, negative = inhibition, actives largely listed as inhibitors. purified ALDH1A1, NADH fluorescence, propionaldehyde/NAD+. 90 tested, 90% active; calls by dose curve
* marks the source's active call; other numbers are inactive results; ? = inconclusive; · = no result shown; [ ] = dose if it differs, or a comment. Unless noted, the call rests on the fitted dose curve; in most records, active means well fitted inhibition curve with a large enough effect (not every such curve was filed as active); inconclusive means small, poorly fitted or top-dose-only effect, or another doubt; inactive means no such curve, though single readings can be large or run the other way.

SMILES	PNC inhibitor	ALDH1A1 inh-1	KDM4E inh	HPGD block	ALDH1A1 inh-2
Cc1cccc2c1N(CCCOc1ccccc1)C(=O)C2=O	26.3	0.0355µM*	2.7%	28.2µM*	0.0447µM*
O=C(CSc1nnnn1-c1ccccc1Cl)Nc1ccc2c(c1)OCCO2	-14.8	0.224µM*	-5.9%	-5.8%	0.251µM*
CCCOc1ccc(N2CC(C(=O)Nc3ccc(N4CCOCC4)cc3)CC2=O)cc1 (centres undefined)	·	0.2%	0.9%	·	·
CCC[C@H]1C[C@H](C(=O)N[C@H]([C@@H]2O[C@H](SC)[C@@H](O)[C@H](O)[C@@H]2O)[C@H](C)O)N(C)C1	·	2.1%[20.9 µM]	-0.8%[25.5 µM]	5.1%	·
Cc1ccccc1NC(=S)NCCc1ccccn1	?	14.0%	1.2%	-3.1%	·
CCCCCSc1nc2c(c(=O)[nH]c(=O)n2C)n1CCc1ccccc1	?	0.708µM*	2.9%	-17.2%	1.26µM*
COCC(=O)N1CCC2(CCCN(C(c3ccccc3)c3ccccc3)C2)CC1	·	10.9%	·	-11.3%	·
Cc1ccc(S(=O)(=O)N[C@@H](Cc2ccccc2)C(=O)CCl)cc1	11.7	0.794µM*	-2.2%	20µM*	0.447µM*
CCCCOc1ccc(C(=O)CCN2CCCCC2)cc1	-22.7	0.0447µM*	7.2%	-20.1%	0.794µM*
CO/N=C(\C(=O)NC1C(=O)N2C(C(=O)OCOC(=O)C(C)(C)C)=C(/C=C\c3scnc3C)CSC12)c1csc(N)n1 (centres undefined)	·	0.355µM*	-6.7%	?	0.794µM*
CC1CCN(Cc2nc3c(c(=O)n(C)c(=O)n3C)n2CCCc2ccccc2)CC1	-27.6	0.631µM*	4.3%	-4.5%	0.501µM*
CC(=O)c1ccc(NC(=O)Cn2c3ccccc3c3nc(=O)cc(C)n32)cc1	·	·	-6.9%	·	·
O=C(CCNc1ccc(Cc2ccncc2)cc1)c1cccc([N+](=O)[O-])c1	·	0.398µM*	-8.3%	·	0.501µM*
COc1ccc(-n2c(Cc3cccs3)nnc2SCC(=O)Nc2ccc3c(c2)OCCO3)cc1	9.2	2µM*	-0.2%	-2.2%	0.562µM*
Cc1cccc(NC(NC(=O)Cc2ccccc2)C(Cl)(Cl)Cl)c1 (centres undefined)	?	-2.1%	6.8%	-9.0%	·
O=C(CCNc1ccccc1)c1ccc2c(c1)OCO2	-1.1	0.891µM*	-1.0%	-18.0%	2.24µM*
Cc1ccc(C(=O)NCCc2ccc(F)cc2)s1	·	?	3.4%	·	·
CS(=O)(=O)c1ccc(Cn2c3c(c4cc(F)cc(F)c42)CCC[C@H]3CC(=O)O)cc1	·	0.112µM*	-25.5%	34.1%	0.355µM*
Cc1ccc(S(=O)(=O)/C=C/C#N)cc1	·	0.0562µM*	·	·	0.0631µM*
Cc1ccc(S(=O)(=O)N(CC(=O)N2CCN(c3ccc(F)cc3)CC2)C2CCCCC2)cc1	42.7	?	4.8%	-9.4%	·
CS(=O)(=O)Nc1ccc(C2=NN(S(C)(=O)=O)C(c3ccc4c(c3)OCO4)C2)cc1 (centres undefined)	-11.3	?	?	?	·
COc1ccc(OC)c(-n2nnnc2SCC(=O)Nc2nc(C)c(C)s2)c1	7.5	?	-0.5%	-13.5%	1.78µM*
COc1ccc(NC(=O)Cn2nnc(-c3ccccc3NC(=O)c3cccs3)n2)cc1	?	10.9%	-12.8%	-27.6%	·
Cn1c(=O)[nH]c(=O)c2c1nc(N1CCCCCC1)n2Cc1cccc2ccccc12	-20.1	?	3.4%	-18.5%	·
CN1CCN(C(=O)C23CC4CC(C2)CC(c2ccccc2)(C4)C3)CC1	·	?	-13.1%	·	·
SMILES	PNC inhibitor	ALDH1A1 inh-1	KDM4E inh	HPGD block	ALDH1A1 inh-2
Cc1cccc(Cn2c(N3CCCCC3C)nc3c2c(=O)[nH]c(=O)n3C)c1 (centres undefined)	80.0	0.282µM*	-4.1%	-19.1%	0.251µM*
COc1cc(NC(=O)CN2CCN(S(=O)(=O)c3ccc(C(C)C)cc3)CC2)cc(OC)c1	-14.7	2.24µM*	0.2%	-14.2%	3.16µM*
C[C@H](Cc1ccc(O)c(O)c1)[C@@H](C)Cc1ccc(O)c(O)c1	·	0.159µM*	14.1µM*	3.16µM*	2.24µM*
O=C1C=CC(=O)C2=C1C1c3ccccc3C2c2ccccc21	·	0.708µM*	14.1µM*	1.12µM*	0.562µM*
O=C(CC1(O)C(=O)N(Cc2ccccc2)c2ccccc21)c1ccncc1 (centres undefined)	6.4	0.0708µM*	-1.0%	-20.1%	0.251µM*
CC(C)N(C(=O)CN1C(=O)C(=O)c2ccccc21)c1ccccc1	·	0.0282µM*	-9.9%	·	0.0355µM*
Cc1c(Cl)cccc1NC(=S)NCC(C)C	32.8	20.1%	3.5%	-14.9%	·
COC(=O)c1ccsc1NC(=O)CSc1nnnn1-c1ccccc1SC	25.2	0.126µM*	-3.8%	-24.5%	0.316µM*
CC(C)(C)NC(=O)Cc1ccc(S(=O)(=O)N2CCCC2)s1	-8.3	-8.5%	-3.3%	-5.3%	·
COCCN(C(=O)Cc1cccs1)C(C(=O)NCc1ccc(OC)cc1)c1ccc(C(C)C)cc1 (centres undefined)	32.5	0.282µM*	-7.3%	-22.7%	0.251µM*
COc1ccc([C@@H](Nc2ccccn2)c2cc(C(C)(C)C)cc(C(C)(C)C)c2O)cc1	·	11.0%[13.5 µM]	·	-2.4%	·
CCOC(=O)c1sc(NC(=O)c2ccccc2)cc1C	17.3	?	?	?	·
C[N+](C)(C)CCC(=O)c1cccc2ccccc12	·	0.0708µM*	?	14.1µM*	0.0355µM*
CCCCc1ccc(NC(=O)N[C@@H](C)C(=O)O)cc1	·	·	-3.3%	·	·
CCCCC(=O)NC(=S)Nc1ccc(S(=O)(=O)N2CCCC2)cc1	?	?	2.3%	-7.4%	·
COc1ccc(N)c2c1C(=O)c1ccccc1C2=O	6.6	?	5.5%	-2.2%	·
CCOC(=O)C1CCN(C(=O)c2cccnc2Cl)CC1	26.6	-3.9%	-0.8%	-2.3%	·
CSc1ncc(Cl)c(C(=O)Nc2cccc(C)c2)n1	5.4	-5.3%	-11.1%	-18.2%	·
COc1ccc(C(=O)CCNc2ccc3c(c2)OCCO3)cc1	·	0.316µM*	-8.5%	·	3.98µM*
CSc1ccccc1NC(=O)CN(C)CC(=O)Nc1cc(C)ccc1C	14.1	-17.1%	-5.6%	-7.3%	·
